High-throughput results deposited in PubChem by National Center for Advancing Translational Sciences (NCATS).
The list is not random: actives were taken first. Their share in the collection is about 19%.
BCR signal inh: inhibitors of chronic active B-cell receptor signaling | Potency, µM (highest dose often 46.1 µM), inactives show at the highest dose activity change, negative = inhibition, usual class: inhibitors | AID 493014 | 0.05% of 340,000 active | ABC-DLBCL IkBa-CBG/CBR reporter, luminescence ratio, 4 h; active means well fitted inhibition curve with a large enough effect in the signal ratio, with a control signal flat, not every such curve was filed as active; inconclusive means small, poorly fitted or top-dose-only effect, or effect the other way, or a change in a side signal; the % refers to the signal ratio;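 further: potency means the concentration at half of the fitted maximal effect; plate controls were basal doxycycline-induced cells for no effect and cells given 10 µM MG132 for full effect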
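Compounds up to 46 uM were incubated four hours with TMD8 cells whose green CBG68 luciferase is fused to IkappaBalpha; red CBR luminescence normalised the signal, and concentration-effect curves were fitted to fusion, red and ratio data.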
SW480 rereplic: induces DNA re-replication in SW480 colon adenocarcinoma cells | SW480 DNA re-replication, Hoechst DNA content imaging, 48 h | Potency, µM (highest dose often 46.1 µM), for inactives: at the highest dose re-replication activation, usual class: activators | 1.8% of 340,000 active | AID 624297; further: potency means the concentration at half of the fitted maximal effect; % of control where 0% means no effect; nearly all actives have a fitted effect of over 55% in size
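Quantitative HTS format with DMSO vehicle controls; 48 hr drug incubation at 37 C, then 40 min Hoechst staining and scanning imager measurement at 405 nm excitation.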
DT40 TDP1 no CPT: qHTS for Inhibitors of human tyrosyl-DNA phosphodiesterase 1 (TDP1): qHTS in cells in absence of CPT; DT40 Tdp1-/- hTDP1 cells, no CPT, ATP luminescence, 48 h; AID 686978, 2013; Potency, µM (doses to about 46.2 µM), inactives show top-dose activity change, negative = growth inhibition, actives largely listed as inhibitors; 15% of 420,000 active; further: potency means the concentration at half of the fitted maximal effect; on the % scale 0 is the no-effect control and ±100 the full control effect; nearly all actives have a fitted effect of over 55% in size
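Camptothecin absent (DMSO only). Human TDP1-complemented DT40 knockout cells, 400 cells/well, 37 °C for minimum 48 hr; ATP measured via CellTiter-Glo, 30 min dark incubation, luminescence.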
TDP1 cell CPT: DT40-hTDP1 cell growth loss with CPT; Potency, µM (top dose mostly 46.2 µM), for the others: top-dose activity change, negative = growth inhibition, actives largely listed as inhibitors; chicken DT40 Tdp1-/-;hTDP1 cells + 20 nM CPT, ATP luminescence, 48 h; 12% of 420,000 active; further: potency means the concentration at half of the fitted maximal effect; on the % scale 0 is the no-effect control and ±100 the full control effect; nearly all actives have a fitted effect of over 55% in size
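Cell growth measured by CellTiter-Glo luminescence after a minimum 48 h, 37 C compound exposure with 20 nM CPT in Tdp1-knockout DT40 cells stably expressing hTDP1, seeded 400/well; qHTS titration format.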
MCF10A rerep: inducers of DNA re-replication in MCF 10A breast cells. MCF 10A DNA re-replication, Hoechst nuclear intensity, 48 h. 2.9% of 350,000 active. Potency, µM (top dose mostly 46.1 µM), without a hit: at the highest dose activity, positive = re-replication, usual class: activators; further: potency means the concentration at half of the fitted maximal effect; % of control where 0% means no effect; nearly all actives have a fitted effect of over 50% in size
IL-1B inflam inh: blocks inflammasome-driven IL-1 beta release. THP-1 LPS/ATP IL-1B secretion, AlphaLISA, 16 h; hits give low values. activity change, % at 57.5 µM. 4.7% of 360,000 active; in the data active means activity change below about -50%; inconclusive means mostly about -30% to -49%; further: on the % scale 0 is the no-effect control and ±100 the full control effect
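THP-1 cells pretreated 1 hr with compounds (up to 57.5 uM final), then stimulated with LPS (250 ng/mL final) plus ATP (1.25 mM final); secreted IL-1B measured by AlphaLISA after 16 hr, decreased signal indicating inhibition.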
Numbers without * were called inactive; [ ] = remark or other dose. Unless noted, the call rests on the fitted dose curve; in most records, active means well fitted curve in the direction sought with a large enough effect; inconclusive means small, poorly fitted or top-dose-only effect, or another doubt; inactive means no such curve, though single readings can be large; an effect the other way counts as inactive or inconclusive.

How did Cc1[nH]c2ccccc2c1/C=N\NC(=O)c1ccccc1Cl do in these assays?
DT40 TDP1 no CPT: -26%; TDP1 cell CPT: -19%; IL-1B inflam inh: 23

How did CCOc1ccc(C(NC(C)=O)c2cc(Cl)c3cccnc3c2O)cc1 (stereo not given) do in these assays?
DT40 TDP1 no CPT: 4µM*; TDP1 cell CPT: 3.2µM*

How did Cc1ccc(O)c(C(=O)/C=C/c2ccc3c(c2)OCCCO3)c1 do in these assays?
BCR signal inh: inconclusive; SW480 rereplic: inconclusive; DT40 TDP1 no CPT: inconclusive; TDP1 cell CPT: inconclusive; MCF10A rerep: 13µM*; IL-1B inflam inh: -105*

What do the screens show for `C[C@H](NC(=O)c1[nH]cnc1C(=O)Nc1ccon1)c1ccccc1`?
BCR signal inh: inconclusive; SW480 rereplic: 4%; DT40 TDP1 no CPT: inconclusive; TDP1 cell CPT: inconclusive; MCF10A rerep: 30%; IL-1B inflam inh: 40

Results for COc1cccc(Nc2ncc3nc(C)c(=O)n(C)c3n2)c1 ?
DT40 TDP1 no CPT: -10%; TDP1 cell CPT: inconclusive

What do the screens show for `COc1ccc(C)cc1NS(=O)(=O)c1ccc2c3c(cccc13)C(=O)N2`?
DT40 TDP1 no CPT: inconclusive; TDP1 cell CPT: 4.1µM*

How did O=C(Cn1cnc2ccccc21)Nc1ccc(SC(F)F)cc1 do in these assays?
BCR signal inh: -8%; SW480 rereplic: 1%; DT40 TDP1 no CPT: 2.3µM*; TDP1 cell CPT: 21µM*; MCF10A rerep: 11%; IL-1B inflam inh: -61*

What do the screens show for `CCN(CCO)CC1CCCC2CCCCC21` (stereo not given)?
DT40 TDP1 no CPT: -13%; TDP1 cell CPT: 0%; IL-1B inflam inh: 19

Results for CC(=O)OC(COc1cccc(C)c1)Cn1cnc2ccccc21 (stereo not given) ?
BCR signal inh: inconclusive; SW480 rereplic: -5%; DT40 TDP1 no CPT: 16µM*; TDP1 cell CPT: inconclusive; MCF10A rerep: 24%; IL-1B inflam inh: 0

What do the screens show for `COc1ccc(C2=CC(=O)C[C@H](COCc3ccccc3)N(C(=O)OC(C)(C)C)O2)cc1`?
SW480 rereplic: -6%; DT40 TDP1 no CPT: 18µM*; TDP1 cell CPT: inconclusive; MCF10A rerep: 23µM*; IL-1B inflam inh: inconclusive

What do the screens show for `COc1ccc([C@H]2CC(=O)C=C(c3cc(C=O)ccc3OC)C2)cc1`?
BCR signal inh: -13%; SW480 rereplic: 9.2µM*; DT40 TDP1 no CPT: 5.8µM*; TDP1 cell CPT: 4.6µM*; MCF10A rerep: inconclusive; IL-1B inflam inh: 39

What do the screens show for `COc1ccc(-n2cc(CN[C@H]3CCCCNC3=O)c(-c3cccc(F)c3)n2)cc1`?
BCR signal inh: inconclusive; SW480 rereplic: -4%; DT40 TDP1 no CPT: 5.8µM*; TDP1 cell CPT: 5.8µM*; MCF10A rerep: -6%; IL-1B inflam inh: inconclusive

How did CCOc1cccc(C(=O)N(Cc2ccc(CC)cc2)C2CCS(=O)(=O)C2)c1 (stereo not given) do in these assays?
DT40 TDP1 no CPT: inconclusive; TDP1 cell CPT: 18µM*

What do the screens show for `CC1(C)S[C@@H]2[C@H](NC(=O)Cc3ccccc3)C(=O)N2[C@@H]1C(=O)O`?
SW480 rereplic: 8%; MCF10A rerep: 10%

What do the screens show for `CCOC(=O)c1cnc(-n2nc(C)cc2C)nc1Nc1ccc(OC)cc1`?
BCR signal inh: 1%; SW480 rereplic: inconclusive; DT40 TDP1 no CPT: 12µM*; TDP1 cell CPT: 8.2µM*; MCF10A rerep: 9%; IL-1B inflam inh: -13

Results for C=CCn1c(SCC(=O)c2ccc(O)c(O)c2)nnc1-c1cccc(OC)c1 ?
BCR signal inh: inconclusive; SW480 rereplic: -3%; DT40 TDP1 no CPT: 15µM*; TDP1 cell CPT: 15µM*; MCF10A rerep: -9%; IL-1B inflam inh: 2

Results for COc1cccc(-c2cc3nc4c(c(N5CCC6(CC5)OCCO6)n3n2)CCC4)c1 ?
BCR signal inh: 1%; SW480 rereplic: -10%; DT40 TDP1 no CPT: 26µM*; TDP1 cell CPT: 18µM*; MCF10A rerep: inconclusive; IL-1B inflam inh: -2

How did O=C(CN1C(=O)NC2(CCCCC2)C1=O)N1CCN(S(=O)(=O)/C=C/c2ccccc2)CC1 do in these assays?
BCR signal inh: 0%; SW480 rereplic: -3%; DT40 TDP1 no CPT: -8%; TDP1 cell CPT: -11%; MCF10A rerep: 10%; IL-1B inflam inh: -8

Results for CC(=O)Nc1ccc(NC(=O)C2(C)Cc3c(-c4cccc(C(F)(F)F)c4)ccnc3O2)cc1 (stereo not given) ?
DT40 TDP1 no CPT: inconclusive; TDP1 cell CPT: inconclusive; IL-1B inflam inh: -14

Results for Cc1ccc(CNC(=O)C2CCCN2C(=O)Nc2ccc(F)cc2)cc1 (stereo not given) ?
BCR signal inh: 0%; SW480 rereplic: 20%; DT40 TDP1 no CPT: 18%; TDP1 cell CPT: -7%; MCF10A rerep: -3%; IL-1B inflam inh: 0

How did CSCC[C@H](NC(=O)OC(C)(C)C)C(=O)N1CCC(C(=O)N[C@@H](C)C(=O)NCc2ccc(F)cc2)CC1 do in these assays?
BCR signal inh: 16%; SW480 rereplic: -7%; DT40 TDP1 no CPT: -12%; TDP1 cell CPT: -26%; MCF10A rerep: 6%; IL-1B inflam inh: 15

What do the screens show for `Fc1ccc(/C=N/NC(=S)Nc2ccc(Cl)cc2Cl)cc1`?
BCR signal inh: inconclusive; SW480 rereplic: inconclusive; DT40 TDP1 no CPT: 5.2µM*; TDP1 cell CPT: 7.3µM*; MCF10A rerep: 10%; IL-1B inflam inh: 29

Results for CSc1cccc(NC(=O)c2sc3nc4n(c(=O)c3c2C)CCC4)c1 ?
BCR signal inh: -1%; SW480 rereplic: 5%; DT40 TDP1 no CPT: -11%; TDP1 cell CPT: inconclusive; MCF10A rerep: 5%; IL-1B inflam inh: inconclusive

How did COc1cc2sc3ccc(C#Cc4ccc(N)cc4)cc3c(=O)c2cc1OC do in these assays?
SW480 rereplic: inconclusive; DT40 TDP1 no CPT: inconclusive; TDP1 cell CPT: -23%; MCF10A rerep: inconclusive; IL-1B inflam inh: 0
